Several values for one entry are separate records, joined by “and”; a condition that tells them apart may be missing. Equal entries are not always repeated.
Assays:
[1] = test system: Botulinum neurotoxin type F light chain protease (Clostridium botulinum); assay: Botulinum neurotoxin type F light chain protease inhibition, multiplex microsphere flow cytometry, validation set (AID 588459); conditions: multiplex microsphere protease substrate cleavage assay, at 10 µM, hits give high values
[2] = biological target: Botulinum neurotoxin type A (Clostridium botulinum) (UniProt P0DPI0); assay: BoNT/A light chain protease inhibitors, biochemical, multiplex microsphere flow cytometry, validation set (AID 588460); conditions: at 10 µM, hits give high values
[3] = biological target: Lethal factor (Bacillus anthracis) (UniProt P15917); assay: Lethal factor protease inhibitors, Bacillus anthracis, multiplex microsphere cleavage assay, validation set (AID 588461); conditions: flow cytometry, at 10 µM, hits give high values

Measured: inhibition

Chain of Botulinum neurotoxin type A (Clostridium botulinum) (P0DPI0 whole entry, looked up): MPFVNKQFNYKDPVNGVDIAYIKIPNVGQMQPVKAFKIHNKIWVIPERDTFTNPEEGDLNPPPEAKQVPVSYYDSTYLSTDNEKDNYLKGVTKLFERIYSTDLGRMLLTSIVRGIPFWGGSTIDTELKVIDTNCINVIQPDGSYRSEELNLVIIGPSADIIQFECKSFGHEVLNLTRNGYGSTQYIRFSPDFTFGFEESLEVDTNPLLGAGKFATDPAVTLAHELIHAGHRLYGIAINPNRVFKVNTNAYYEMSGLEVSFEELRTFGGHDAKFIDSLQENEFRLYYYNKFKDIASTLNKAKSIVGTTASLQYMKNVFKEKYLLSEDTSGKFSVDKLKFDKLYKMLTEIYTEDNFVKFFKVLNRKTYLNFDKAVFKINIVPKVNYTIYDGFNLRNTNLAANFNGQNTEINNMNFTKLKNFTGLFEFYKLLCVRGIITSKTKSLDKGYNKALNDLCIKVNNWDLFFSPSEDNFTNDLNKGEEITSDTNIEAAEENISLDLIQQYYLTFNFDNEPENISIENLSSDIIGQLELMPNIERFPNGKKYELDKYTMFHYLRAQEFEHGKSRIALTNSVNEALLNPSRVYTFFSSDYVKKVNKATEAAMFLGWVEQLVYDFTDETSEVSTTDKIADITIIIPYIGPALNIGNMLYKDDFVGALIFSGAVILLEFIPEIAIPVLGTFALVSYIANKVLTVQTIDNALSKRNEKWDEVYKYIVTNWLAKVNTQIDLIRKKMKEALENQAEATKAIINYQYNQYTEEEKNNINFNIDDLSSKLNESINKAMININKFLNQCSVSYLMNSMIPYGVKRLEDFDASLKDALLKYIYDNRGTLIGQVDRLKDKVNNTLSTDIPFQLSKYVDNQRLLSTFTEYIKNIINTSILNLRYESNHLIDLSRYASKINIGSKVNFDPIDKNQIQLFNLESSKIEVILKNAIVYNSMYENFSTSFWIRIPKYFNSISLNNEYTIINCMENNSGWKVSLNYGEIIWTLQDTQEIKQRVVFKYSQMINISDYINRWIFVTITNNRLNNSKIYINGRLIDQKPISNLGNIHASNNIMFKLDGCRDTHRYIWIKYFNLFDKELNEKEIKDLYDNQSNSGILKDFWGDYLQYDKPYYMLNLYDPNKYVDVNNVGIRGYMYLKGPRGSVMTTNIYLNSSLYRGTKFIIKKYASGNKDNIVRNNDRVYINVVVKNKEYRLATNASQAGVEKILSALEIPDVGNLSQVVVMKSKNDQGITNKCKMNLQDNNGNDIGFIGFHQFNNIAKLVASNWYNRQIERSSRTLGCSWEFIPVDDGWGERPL
Chain of Lethal factor (Bacillus anthracis) (P15917 whole entry, looked up): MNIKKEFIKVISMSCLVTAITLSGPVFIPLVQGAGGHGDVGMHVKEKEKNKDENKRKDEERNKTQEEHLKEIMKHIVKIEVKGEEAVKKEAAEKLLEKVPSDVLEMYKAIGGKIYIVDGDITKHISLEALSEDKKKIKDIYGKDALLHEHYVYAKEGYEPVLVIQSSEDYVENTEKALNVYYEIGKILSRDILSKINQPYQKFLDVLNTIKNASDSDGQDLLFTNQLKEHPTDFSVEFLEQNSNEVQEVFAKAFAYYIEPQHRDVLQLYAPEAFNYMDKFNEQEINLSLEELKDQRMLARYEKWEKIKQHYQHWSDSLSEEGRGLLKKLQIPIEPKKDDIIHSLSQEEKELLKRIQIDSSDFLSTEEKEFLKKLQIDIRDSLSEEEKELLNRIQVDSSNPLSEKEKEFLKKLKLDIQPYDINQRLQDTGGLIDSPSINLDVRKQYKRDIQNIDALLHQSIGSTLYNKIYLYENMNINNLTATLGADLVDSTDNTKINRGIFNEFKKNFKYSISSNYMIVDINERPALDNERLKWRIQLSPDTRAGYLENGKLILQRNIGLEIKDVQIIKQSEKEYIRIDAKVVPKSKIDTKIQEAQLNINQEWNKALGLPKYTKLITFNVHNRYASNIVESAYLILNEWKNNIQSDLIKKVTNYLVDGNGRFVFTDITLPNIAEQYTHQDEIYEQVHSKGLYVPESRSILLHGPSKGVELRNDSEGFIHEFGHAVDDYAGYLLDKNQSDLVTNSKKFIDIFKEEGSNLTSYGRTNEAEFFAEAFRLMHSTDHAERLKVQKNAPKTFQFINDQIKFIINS

COc1ccc(-c2cc(C(=O)N3CCOCC3)c3cc(C)ccc3n2)cc1
inactive: [1] -8.2% | [2] -2.6% | [3] 2.3%

OC(CCCN1CCC(O)(c2ccc(Cl)cc2)CC1)c1ccc(F)cc1 (stereo not given)
inactive: [1] -1.7% | [2] 1.7% | [3] -4.8%

Cc1ccc(OCc2nc(-c3cccnc3)no2)cc1C
inactive: [1] -0.8% | [2] 0.4% | [3] -6.5%

CCCCC[C@H](O)/C=C/[C@@H]1[C@@H](C/C=C\CCCC(=O)O)[C@H]2CO[C@@H]1C2
inactive: [1] 0.5% | [2] -0.1% | [3] 3.3%

CCCCOc1cc(C(=O)NCCN(CC)CC)c2ccccc2n1
inactive: [1] 8.5% and -0.1% | [2] 1.5% and -0.6% | [3] -1.9% and 2.1%

CC(=O)Nc1c(I)c(NC(C)=O)c(I)c(C(=O)O)c1I
inactive: [1] -0.5% | [2] -1.9% | [3] 0.5%

CC1(CC(=O)Nc2ccccc2)NC(=S)N(c2ccccc2)N1 (stereo not given)
inactive: [1] 3% | [2] 0% | [3] 5.1%

CC(=O)O[C@]1(C(C)=O)CC[C@H]2[C@@H]3C=C(C)C4=CC(=O)CC[C@]4(C)[C@H]3CC[C@@]21C
inactive: [1] 2% | [2] 1.2% | [3] -4.2%

COC(=O)c1ccc(CC(=O)c2ccc(O)cc2O)o1
inactive: [1] -3.4% | [2] -0.8% | [3] -5.4%

O=C(CN1C(=O)c2ccccc2S1(=O)=O)Nc1ccccc1
inactive: [1] 2.3% | [2] 0.2% | [3] -4.6%
